Experimental data taken from PubChem BioAssay (NCATS).
Records with an inconclusive call do not appear. A number with no mark means an inactive call. The call rests on the fitted dose curve; in most records, active means well fitted inhibition curve with a large enough effect; inconclusive means small, poorly fitted or top-dose-only effect; inactive means no such curve, though single readings can be large or run the other way.
On the % scale 0 is the no-effect control and ±100 the full control effect.

The compounds below were run against Cytochrome P450 3A4 (Homo sapiens) (UniProt P08684) (assay: qHTS Assay for Inhibitors and Substrates of Cytochrome P450 3A4 (AID 884; further: nearly all actives have a fitted effect of over 50% in size)). Conditions: recombinant CYP3A4, Luciferin-PPXE luminescence; series mostly up to 57.1 µM; activity change, negative = inhibition: at the top concentration.
Chain of Cytochrome P450 3A4 (Homo sapiens) (P08684 whole entry, looked up): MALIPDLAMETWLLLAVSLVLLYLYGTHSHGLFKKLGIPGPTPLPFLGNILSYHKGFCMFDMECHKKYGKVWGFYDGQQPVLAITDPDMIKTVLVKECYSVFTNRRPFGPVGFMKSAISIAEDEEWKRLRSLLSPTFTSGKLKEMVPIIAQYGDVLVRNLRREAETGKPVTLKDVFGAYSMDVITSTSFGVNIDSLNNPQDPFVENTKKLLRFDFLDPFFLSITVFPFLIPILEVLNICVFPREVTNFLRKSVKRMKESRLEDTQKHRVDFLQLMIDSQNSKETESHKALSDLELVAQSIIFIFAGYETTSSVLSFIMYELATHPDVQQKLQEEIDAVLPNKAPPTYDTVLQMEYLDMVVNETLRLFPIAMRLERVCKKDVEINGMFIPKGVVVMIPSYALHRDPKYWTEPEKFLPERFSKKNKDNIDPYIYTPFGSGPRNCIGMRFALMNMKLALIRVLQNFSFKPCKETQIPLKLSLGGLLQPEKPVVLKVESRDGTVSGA
Procedure: NIH Molecular Libraries Screening Centers Network [MLSCN]
NIH Chemical Genomics Center [NCGC]
The P450 gene superfamily is involved in the metabolism and clearance of xenobiotics. This assay used human CYP3A4 to measure the dealkylation of luciferin-6' phenylpiperazinylyl (Luciferin-PPXE; […]) to luciferin. The luciferin is then measured by luminescence after the addition of a luciferase detection reagent. Luciferin-PPXE concentration in the assay was equal to its KM for CYP3A4. Inhibitors and some substrates limit the production of luciferin, and decrease measured luminescence.
NCGC Assay Protocol Summary:
Two uL of enzyme and substrate mix (final concentrations: 20nM CYP3A4, 25uM Luciferin-PPXE, 200mM KPO4) were dispensed into a white, solid bottom 1536-well microtiter plate. 23nL of compound was transferred by a pin tool. The plate was incubated at RT for 10 min. Two uL of an NADPH regeneration solution (Promega supplied reagent) was dispensed and the reaction was allowed to continue for 60 min at RT. Then the reaction was stopped by reconstituted luciferin detection buffer. After another 20 min of incubation the plate was read on the ViewLux (Perkin Elmer) at 60 sec exposure and 2x2 binning. This protocol was carried out with Promega-Glo reagents and further information can be found at http://www.promega.com/tbs/tb325/tb325.pdf. Data were normalized to the to AC100 inhibition (57 uM ketoconazole).
Keywords: P450, CYP3A4, Luciferase, MLSMR, MLSCN, NIH Roadmap, qHTS, NCGC
In the case of `NC(=O)c1cccc([N+](=O)[O-])c1`, the “activity change, negative = inhibition” value is reported as -6.97%.
With `CC/C=C1/OC(=O)c2ccccc21` the “activity change, negative = inhibition” value was -24%.
With `CCNS(=O)(=O)c1ccc(C)cc1` the “activity change, negative = inhibition” value was -18.3%.
For `NS(=O)(=O)O`, the “activity change, negative = inhibition” value was -13.1%.
In the case of `COc1ccc(OC)cc1`, the “activity change, negative = inhibition” value is reported as -4.24%.
With `CC1(N)CCC(C(C)(C)N)CC1` (stereo not given) the “activity change, negative = inhibition” value was -6.5%.
With `CCCCC=O` the “activity change, negative = inhibition” value was -3.26%.
In the case of `Cc1ccc(CO)cc1`, the “activity change, negative = inhibition” value is reported as -10.9%.
With `N#CCc1ccccc1[N+](=O)[O-]` the “activity change, negative = inhibition” value was -23.7%.
For `CCCCCNCCCCC`, the “activity change, negative = inhibition” value was 10.6%.
With `CCOC(=O)OCC` the “activity change, negative = inhibition” value was -9.61%.
For `c1ccsc1`, the “activity change, negative = inhibition” value was -11.7%.
In the case of `N#CC1(O)CCCCC1`, the “activity change, negative = inhibition” value is reported as -8.97%.
With `CCC(C)=O` the “activity change, negative = inhibition” value was -9.97%.
`Cc1ccc2cccnc2c1` was tested, and the “activity change, negative = inhibition” value was -6.56%.
`Cc1ccccc1C=O` was tested, and the “activity change, negative = inhibition” value was -0.733%.
`CC(=O)c1cccc([N+](=O)[O-])c1` was tested, and the “activity change, negative = inhibition” value was -20.8%.
For `C=CC(=O)NC(C)C`, the “activity change, negative = inhibition” value was -4.37%.
In the case of `BrC/C=C/CBr`, the “activity change, negative = inhibition” value is reported as -19.8%.
With `CCCCC(CC)C(=O)O` (stereo not given) the “activity change, negative = inhibition” value was 4.99%.
In the case of `O=C(O)c1ccccc1Cl`, the “activity change, negative = inhibition” value is reported as 0.175%.
For `O=C(Cl)c1ccccc1[N+](=O)[O-]`, the “activity change, negative = inhibition” value was -2.89%.
In the case of `CC(O)COC(C)(C)C` (stereo not given), the “activity change, negative = inhibition” value is reported as -9.44%.
For `Nc1nc2ccccc2[nH]1`, the “activity change, negative = inhibition” value was -0.65%.
For `NCCCCCCN`, the “activity change, negative = inhibition” value was -12.7%.
In the case of `CNc1ccc([N+](=O)[O-])cc1`, the “activity change, negative = inhibition” value is reported as -13.1%.
In the case of `C=CCCCCCCC=C`, the “activity change, negative = inhibition” value is reported as -0.558%.
In the case of `Cc1cccc2cccnc12`, the “activity change, negative = inhibition” value is reported as -11%.
With `O=C(O)c1cc(Cl)cc(Cl)c1` the “activity change, negative = inhibition” value was 10.4%.
With `c1ccc2[nH]cnc2c1` the “activity change, negative = inhibition” value was -13.6%.
For `CCCCC(C=O)CC` (stereo not given), the “activity change, negative = inhibition” value was 5.34%.
`CC(C)(C)OC=O` was tested, and the “activity change, negative = inhibition” value was -3.51%.
In the case of `Nc1ccccc1[N+](=O)[O-]`, the “activity change, negative = inhibition” value is reported as -14.5%.
With `CC/C(C)=N/O` the “activity change, negative = inhibition” value was -6.45%.
With `Cc1ccccc1C(N)=O` the “activity change, negative = inhibition” value was -1.94%.
In the case of `OC/C(Br)=C(\Br)CO`, the “activity change, negative = inhibition” value is reported as 0.225%.
`ClC/C=C/CCl` was tested, and the “activity change, negative = inhibition” value was 15.5%.
`COCCOC(=O)c1ccccc1C(=O)OCCOC` was tested, and the “activity change, negative = inhibition” value was -28.5%.
`CCc1ccccc1` was tested, and the “activity change, negative = inhibition” value was -4.56%.
In the case of `CC(=O)c1ccc([N+](=O)[O-])cc1`, the “activity change, negative = inhibition” value is reported as -13%.
